Marburg entry – blocks Marburg virus binding or cell entry; Marburg virus pseudotype entry/binding inhibition, cell-based; Potency, µM (top dose mostly 49.2 µM), for inactives: top-dose activity change, negative = inhibition, usual class: inhibitors; hit rate 6.5% among 18,000
Lassa entry – inhibitors of Lassa virus binding or entry into cells. Lassa virus pseudotyped entry inhibition, cell-based qHTS. hit rate 4.1% among 18,000. AID 720533. Potency, µM (titrated, usually from 49.2 µM), without a hit: at the top dose activity change, negative = inhibition, most hits filed as inhibitors
Starred values were filed as active, the others as inactive; ! = repeats disagree; [ ] = another dose, or the depositor's remark. Sampled rows, rich in hits. Any-hit rate of the full collection: about 7.1%. Calls follow the shape of the full dose curve; tested in HEK293 cells. % is scaled to controls: 0 for no effect and ±100 for the full control effect; potency is read from the fitted curve at half-maximal effect.

For N#Cc1c(NC(=O)CN2CCOCC2)sc2c1CCCC2 the results were Marburg entry 0% and Lassa entry 27%.
For COc1ccc(C[C@@H]2NC[C@H](O)[C@@H]2OC(C)=O)cc1 the results were Marburg entry inconclusive and Lassa entry 0.011µM*.
`c1ccc2c(c1)OC[C@@H](C1=NCCN1)O2` gave Marburg entry 11µM* and Lassa entry inconclusive.
Screening C=CC[C@@H]1C=C[C@H](ON=C[C@@H](N[S+](=O)([O-])c2ccc(C)cc2)[C@H](C)C=CCC(=O)OC)[C@H](CO)O1 returned Marburg entry -14%[8.59 µM] and Lassa entry -27%[8.59 µM].
`Nc1ccccc1C(=O)C=Cc1ccccc1` gave Marburg entry 11%[8.59 µM] and Lassa entry 13%[8.59 µM].
Screening CC1(C)O[C@H]2O[C@H]([C@H](O)CON=C3[C@H]4CCn5c(=O)n(-c6ccccc6)c(=O)n5[C@@H]4[C@H](O)[C@@H]4O[C@H]34)[C@H](O)[C@@H]2O1 returned Marburg entry 39%[8.59 µM] and Lassa entry 20%[8.59 µM].
COC(=O)[C@]1(C)CC[C@@]2(C)CC[C@@]3(C)C4=CCc5c(cc(O)c(O)c5C)[C@]4(C)CC[C@@]3(C)C2C1 (some centres not stated) was read as Marburg entry inconclusive and Lassa entry 18µM*.
Screening Nc1nc2c(ncn2C2OC(COC(=O)c3ccccc3)C(OC(=O)c3ccccc3)C2OC(=O)c2ccccc2)c(=O)[nH]1 (configuration not stated) returned Marburg entry -28% and Lassa entry 11µM*.
For COc1cccc([C@H]2NC(=O)CC=C[C@H](C)[C@@H](c3cccc(OC)c3)NC(=O)CC=C[C@H]2C)c1 the results were Marburg entry inconclusive and Lassa entry 17%[8.59 µM].
For CC(C)n1cnc2c(C(=O)N[C@H]3CN4CCC3CC4)cc(Cl)cc21 the results were Marburg entry 7.1µM* and Lassa entry 35µM*!.
Screening COc1cccc(C=NNc2ncnc3c2cnn3-c2cccc(OC)c2)c1 returned Marburg entry -19% and Lassa entry -45%.
For CCC(=O)O[C@]1(C(=O)CCl)[C@@H](C)C[C@H]2[C@@H]3CCC4=CC(=O)C=C[C@]4(C)[C@@]3(F)[C@@H](O)C[C@@]21C the results were Marburg entry inconclusive and Lassa entry -26%.
Screening COCOCCn1cc(CN2CCS(=O)(=O)N(Cc3ccc(-c4ccccc4)cc3)C(C)C2=O)nn1 (configuration not stated) returned Marburg entry 10% and Lassa entry -7%.
For CC(=O)O[C@H]1C[C@H](O[C@H]2[C@@H](O)C[C@H](O[C@H]3[C@@H](O)C[C@H](OC4CC[C@@]5(C)[C@H](CC[C@@H]6[C@@H]5CC[C@]5(C)[C@@H](C7=CC(=O)OC7)CC[C@]65O)C4)O[C@@H]3C)O[C@@H]2C)O[C@H](C)[C@H]1O[C@@H]1O[C@H](CO)[C@@H](O)[C@H](O)[C@H]1O (some centres not stated) the results were Marburg entry 5.6µM* and Lassa entry 25µM*.
For O=C(OCc1cn([C@H]2C[C@H](c3ccc(Cl)cc3)N(C(=O)c3cccs3)C[C@H]2O)nn1)c1ccccc1 the results were Marburg entry -22%.
`CSc1ccc2c(c1)N(CC[C@H]1CCCCN1C)c1ccccc1S2` gave Marburg entry 7.9µM* and Lassa entry inconclusive.
For COc1ccc(-c2oc3ccccc3c(=O)c2O)cc1OC the results were Marburg entry 8% and Lassa entry 4%.
`CCCC(=O)O[C@]1(C(=O)COC(=O)CC)[C@@H](C)C[C@H]2[C@@H]3CCC4=CC(=O)C=C[C@]4(C)[C@@]3(F)[C@@H](O)C[C@@]21C` gave Marburg entry 11µM* and Lassa entry inconclusive.
`CN1CCN(C2Cc3ccccc3Sc3ccc(Cl)cc32)CC1` (configuration not stated) gave Marburg entry 13µM* and Lassa entry inconclusive.
COC(=O)C1=C2CCCO[C@H]2[C@@H]2[C@@H](C)[C@H](OC)c3ccccc3[C@@H]12 was read as Marburg entry 2%[8.59 µM] and Lassa entry -13%[8.59 µM].
For CCCCCCCC/C=C\CCCCCCCC(=O)N[C@@H](CO)Cc1ccc(O)cc1 the results were Marburg entry inconclusive and Lassa entry 28µM*.
For COCCNc1nc(-c2ccccc2C)nc2ccccc12 the results were Marburg entry -1% and Lassa entry -2%.
For C=C[C@]1(C)C[C@@H](OC(=O)CSCCN(CC)CC)[C@]2(C)[C@H](C)CC[C@]3(CCC(=O)[C@H]32)[C@@H](C)[C@@H]1O the results were Marburg entry inconclusive and Lassa entry -11%.
For COC(=O)C1=C[C@H]([C@@H](C)[C@H](OC)c2ccccc2Br)[C@H]2[C@H]1c1ccccc1N2C the results were Marburg entry -16%[8.59 µM].
CC(C)CN(C[C@@H](O)[C@H](Cc1ccccc1)NC(=O)O[C@@H]1CCOC1)S(=O)(=O)c1ccc(N)cc1 was read as Marburg entry -13% and Lassa entry -8%.
CO[C@H]1[C@H](NC(=O)c2ccsc2)c2ccccc2C12CCN(Cc1cc(Cl)ccc1O)CC2 was read as Marburg entry 14µM* and Lassa entry -28%.
NCCNC(=O)c1ccc(Cl)cc1 was read as Marburg entry 7% and Lassa entry -2%.
C=CCN1[C@H](C)[C@@H](c2ccccc2)Oc2c(Cl)cccc2S1(=O)=O was read as Marburg entry -28% and Lassa entry -13%.
For O=c1c(O)c(-c2ccc(O)c(O)c2)oc2c(O)c(O)cc(O)c12 the results were Marburg entry inconclusive and Lassa entry 8%.
For Nc1nc(-c2ccccn2)c(-c2ccc3ncccc3n2)s1 the results were Marburg entry 43% and Lassa entry 48%.
Screening C[C@@H]1C[C@H]2[C@@H](Cc3ccccc3)C(=O)N3[C@@H](C[C@@H](C)[C@@H]3c3ccccc3)[C@@H](Cc3ccccc3)C(=O)N2[C@H]1c1ccccc1 returned Marburg entry inconclusive and Lassa entry -15%[8.59 µM].
`CN1CCC(Nc2ncc3ncnc(Nc4ccc(F)c(Cl)c4)c3n2)CC1` gave Marburg entry 10µM* and Lassa entry -10%.
`C=C1CC/C=C(\C)CC[C@@H]2[C@@H]1CC2(C)C` gave Marburg entry 7% and Lassa entry -2%.
Screening C[C@@H]1CC[C@H]2C(=O)N(Cc3cccc([N+](=O)[O-])c3)C[C@@H](O)CN2[C@@H]1c1ccc(Br)cc1 returned Marburg entry -13%[8.59 µM] and Lassa entry -10%[8.59 µM].
For FC(F)(F)c1ccccc1-c1ccc2ncnc(NC3CCNCC3)c2c1 the results were Marburg entry 11µM* and Lassa entry -19%.
For Oc1ccc(Cl)cc1Sc1cc(Cl)ccc1O the results were Marburg entry inconclusive and Lassa entry 13µM*.
`COc1ccc(CC(N)C(=O)N[C@H]2[C@@H](O)[C@H](n3cnc4c(N(C)C)ncnc43)O[C@@H]2CO)cc1` (some centres not stated) gave Marburg entry 6.3µM* and Lassa entry 1.3µM*.
Screening COC(=O)C1=C(C)NC(C)=C([N+](=O)[O-])C1c1ccccc1C(F)(F)F (configuration not stated) returned Marburg entry -27% and Lassa entry -29%.
Screening CN(CCOc1ccc(NS(C)(=O)=O)cc1)CCc1ccc(NS(C)(=O)=O)cc1 returned Marburg entry 6% and Lassa entry -3%.
COc1ccc2c(c1)c(CC(=O)OCC(=O)O)c(C)n2C(=O)c1ccc(Cl)cc1 was read as Marburg entry 22% and Lassa entry -3%.
COC(=O)N[C@@H](c1ccc(Cl)cc1)C(C(C)=O)C(=O)OC (some centres not stated) was read as Marburg entry 13%[8.59 µM] and Lassa entry 1%[8.59 µM].
`CC[C@H](C(=O)[C@H](C)[C@H](O)[C@H](C)CCc1ccc(C)c(O)c1C(=O)O)[C@H]1O[C@](CC)([C@@H]2CC[C@@](O)(CC)[C@H](C)O2)C[C@H]1C` gave Marburg entry 2.8µM* and Lassa entry inconclusive.
`C#C[C@@H]1C=C[C@H](Oc2ccc(OC)cc2)[C@H](CO)O1` gave Marburg entry 22%[8.59 µM] and Lassa entry 11%[8.59 µM].
Cc1cc2c(c(=O)n1Cc1ccccc1)[C@H]1O[C@](c3ccsc3)(Cc3ccccc31)O2 was read as Marburg entry -12%[8.59 µM] and Lassa entry 5%[8.59 µM].

High-throughput results (PubChem)
